According to PubChem BioAssay (EPA / NIEHS):
A structure can be active in one record and inactive in another. Active and inactive are the calls of the source. How the source made its calls: active means hit-call score of the fitted dose curve at least 0.9, where 1 is the maximum; inactive means score below 0.9.

What follows are compounds tested on TIMP1, TIMP1 (gene 7076) (assay: LTEA_HepaRG_TIMP1: Life Technologies and Expression Analysis (LTEA) Assay for TIMP1 using HepaRG (AID 2283534;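 on outcome: TaqMan qRT-PCR signal normalized to ACTB GAPDH and POLR2A housekeeping genes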)). Details: mRNA level, 48 h; actives raise or lower the signal.
How it was run: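 Differentiated human HepaRG cells in serum-free induction medium were exposed 48 h to chemicals (8 half-log concentrations, top 100 uM, 0.5% DMSO). TIMP1 mRNA was quantified by TaqMan qRT-PCR, normalized to ACTB/GAPDH/POLR2A; bidirectional fit versus DMSO.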

Row | Structure (SMILES) | outcome | AC50
1 | Oc1ccc(Cl)cc1Cc1ccccc1 | inactive | 
2 | O=S(=O)(O)C(F)(F)C(F)(F)C(F)(F)C(F)(F)C(F)(F)C(F)(F)C(F)(F)C(F)(F)F | inactive | 
3 | CC(C)(C)C(O)C(Oc1ccc(Cl)cc1)n1cncn1 (stereo unspecified) | inactive | 
4 | CNC(=O)Oc1ccccc1OC(C)C | inactive | 
5 | COP(=S)(OC)Oc1ccc([N+](=O)[O-])cc1 | inactive | 
6 | CNC(=O)Oc1cccc(N=CN(C)C)c1 | inactive | 
7 | O=C(Nc1ccccc1)Nc1cnns1 | inactive | 
8 | O=C(O)COc1ccc(Cl)cc1Cl | inactive | 
9 | CCOCN(C(=O)CCl)c1c(C)cccc1CC | inactive | 
10 | CC1(c2ccc(Oc3ccccc3)cc2)OC(=O)N(Nc2ccccc2)C1=O (stereo unspecified) | inactive | 
11 | N#Cc1c(Cl)c(Cl)c(Cl)c(C#N)c1Cl |  | 22.5 µM (active)
12 | Oc1cc(Cl)ccc1Oc1ccc(Cl)cc1Cl | inactive | 10.1 µM (active)
13 | CC1(C)C(C=C(Cl)Cl)C1C(=O)OC(C#N)c1ccc(F)c(Oc2ccccc2)c1 (stereo unspecified) | inactive | 
14 | CN1CSC(=S)N(C)C1 | inactive | 
15 | CCN(CC)C(=O)SCc1ccc(Cl)cc1 | inactive | 
16 | O=C(O)C(F)(F)C(F)(F)C(F)(F)C(F)(F)C(F)(F)C(F)(F)C(F)(F)F | inactive | 
17 | CCc1ccc(C(=O)NN(C(=O)c2cc(C)cc(C)c2)C(C)(C)C)cc1 | inactive | 
18 | CC(C)OC(=O)Nc1cccc(Cl)c1 | inactive | 
19 | COc1nn(CSP(=S)(OC)OC)c(=O)s1 | inactive | 
20 | ClC1C(Cl)C(Cl)C(Cl)C(Cl)C1Cl (stereo unspecified) | inactive | 
21 | O=C(O)CCCOc1ccc(Cl)cc1Cl | inactive | 
22 | CCC(C)(NC(=O)c1cc(Cl)c(C)c(Cl)c1)C(=O)CCl (stereo unspecified) | inactive | 

These compounds were tested on Tumor necrosis factor receptor 1 (TNFRSF1A), TNFRSF1A (gene 7132) (assay: LTEA_HepaRG_TNFRSF1A: Life Technologies and Expression Analysis (LTEA) Assay for Tumor necrosis factor receptor 1 (TNFRSF1A) using HepaRG (AID 2283535)). Details: mRNA level, 48 h; actives raise or lower the signal.
How it was run: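 Differentiated human HepaRG cells were exposed in duplicate for 48 h in serum-free induction medium to eight concentrations (top 100 uM, half-log steps, 0.5% DMSO). TNFRSF1A mRNA was quantified by qRT-PCR, normalized to ACTB, GAPDH and POLR2A, then fitted bidirectionally against DMSO.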

Row | Structure (SMILES) | outcome | AC50
23 | Oc1ccc(Cl)cc1Cc1ccccc1 | inactive | 
24 | O=S(=O)(O)C(F)(F)C(F)(F)C(F)(F)C(F)(F)C(F)(F)C(F)(F)C(F)(F)C(F)(F)F | inactive | 
25 | CC(C)(C)C(O)C(Oc1ccc(Cl)cc1)n1cncn1 (stereo unspecified) | inactive | 
26 | CNC(=O)Oc1ccccc1OC(C)C | inactive | 
27 | COP(=S)(OC)Oc1ccc([N+](=O)[O-])cc1 | inactive | 
28 | CNC(=O)Oc1cccc(N=CN(C)C)c1 | inactive | 
29 | O=C(Nc1ccccc1)Nc1cnns1 | inactive | 
30 | O=C(O)COc1ccc(Cl)cc1Cl | inactive | 
31 | CCOCN(C(=O)CCl)c1c(C)cccc1CC | inactive | 
32 | CC1(c2ccc(Oc3ccccc3)cc2)OC(=O)N(Nc2ccccc2)C1=O (stereo unspecified) | inactive | 
33 | N#Cc1c(Cl)c(Cl)c(Cl)c(C#N)c1Cl | inactive | 
34 | Oc1cc(Cl)ccc1Oc1ccc(Cl)cc1Cl | inactive | 10.1 µM (active)
35 | CC1(C)C(C=C(Cl)Cl)C1C(=O)OC(C#N)c1ccc(F)c(Oc2ccccc2)c1 (stereo unspecified) | inactive | 
36 | CN1CSC(=S)N(C)C1 | inactive | 
37 | CCN(CC)C(=O)SCc1ccc(Cl)cc1 | inactive | 
38 | O=C(O)C(F)(F)C(F)(F)C(F)(F)C(F)(F)C(F)(F)C(F)(F)C(F)(F)F | inactive | 
39 | CCc1ccc(C(=O)NN(C(=O)c2cc(C)cc(C)c2)C(C)(C)C)cc1 | inactive | 
40 | CC(C)OC(=O)Nc1cccc(Cl)c1 |  | 50 µM (active)
41 | COc1nn(CSP(=S)(OC)OC)c(=O)s1 | inactive | 
42 | ClC1C(Cl)C(Cl)C(Cl)C(Cl)C1Cl (stereo unspecified) | inactive | 
43 | O=C(O)CCCOc1ccc(Cl)cc1Cl | inactive | 
44 | CCC(C)(NC(=O)c1cc(Cl)c(C)c(Cl)c1)C(=O)CCl (stereo unspecified) |  | 90.6 µM (active)
